# Screens: PubChem BioAssay, several laboratories
# In the library only some 4.7% were active in any assay of this set; here they are far more common.
# TIM10 inh – inhibits growth of TIM10 yeast strain | S. cerevisiae TIM10 strain growth, BacTiter-Glo luminescence, 24 h | 330,000 tested, 1.4% active | inhibition, % at 10 µM;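 active means inhibition of 40% or more at the single tested concentration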;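 further: wild-type TIM10 isogenic control strain grown at permissive 25 °C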
# SKKanGAS inh – SKKanGAS growth inhibition; S. pyogenes SKKanGAS, kanamycin growth, BacTiter-Glo, 6 h; inhibition, % at 7.5 µM; 300,000 tested, 1.3% active;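 active means mean replicate score, as percent of positive control median, at least 50; inconclusive means mean below 50 but one replicate at or above 50; inactive means mean and every replicate below 50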;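 further: strain carries kanamycin resistance gene driven by streptokinase promoter and grows in 40 µg/ml kanamycin; loss of luminescence reflects streptokinase promoter inhibition or plain growth inhibition; 0% = median of DMSO wells and 100% = positive control at its reference dose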
# tim23-1 inh – growth inhibitors of tim23-1 mutant yeast; 330,000 tested, 1.3% active; inhibition, % at 20 µM; S. cerevisiae tim23-1 growth, BacTiter-Glo luminescence, 24 h; AID 463212;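 active means growth inhibition of the mutant yeast at or above 50%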;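 further: temperature-sensitive mutant grown at 25 °C; plate controls were DMSO-treated mutant yeast for no effect and medium wells lacking yeast for full effect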
# tim10-1 inh – inhibits growth of tim10-1 mutant yeast; S. cerevisiae tim10-1 ts strain growth, BacTiter-Glo, 24 h; inhibition, % at 20 µM; 330,000 tested, 2.2% active;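 active means inhibition of at least 40%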;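 further: mutant grown at 25 °C; 0% = DMSO wells with yeast and 100% = wells holding no yeast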
# Calb FLC – affects C. albicans growth with fluconazole | C. albicans CaCi-2 (fluconazole-resistant clinical isolate) + fluconazole, Alamar Blue growth, 48 h | growth inhibition, % (no concentration beside the values) | 300,000 tested, 0.57% active | AID 1979;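 active means growth inhibition above about 58% in most replicates, limit read from the data, passing the limit was not always enough; inconclusive means exactly half the replicates above a set limit; inactive means most replicates below a set limit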;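 further: all wells also contain fluconazole at 8 µg/ml as a sub-toxic cotreatment; 0% = median of DMSO wells and 100% = median of geldanamycin control wells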
# PfHsp90 yeast 2 – inhibits growth of yeast expressing Plasmodium falciparum Hsp90 | inhibition, % at 9.4 µM | 310,000 tested, 0.32% active | AID 504621 | S. cerevisiae expressing PfHsp90, BacTiter-Glo ATP, 48 h; yeast lacking PDR1 and PDR3 efflux regulators;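 active means every replicate shows inhibition above about 80%, whatever the replicate mean, limit read from the data; inconclusive means mean inhibition reaches the set limit but some replicate falls short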;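 further: 0% = DMSO neutral controls and 100% = 20 µM radicicol positive controls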
# Numbers without * were called inactive; u = inconclusive; x = no result shown.
SMILES,TIM10 inh,SKKanGAS inh,tim23-1 inh,tim10-1 inh,Calb FLC,PfHsp90 yeast 2
CCOC(=O)c1cccc(NC(=O)CC2Oc3ccccc3NC2=O)c1 (stereo unspecified),20,-9,11,5,6,-43
Cc1c(C(=O)NCc2ccco2)oc2ccccc12,19,2,14,13,-5,-1
O=C(COc1ccccc1)NCC(=O)N/N=C/c1ccc(Cl)cc1,11,-2,11,23,-3,-5
CCOc1ccc2nc(NC(=O)Nc3ccccc3)sc2c1,6,-17,-2,10,4,-11
CN1CCN(C(=O)CNC(=O)C23CC4CC(CC(C4)C2)C3)CC1,3,x,9,5,x,1
COc1cc2cnc(-c3ccccc3)c(C(=O)c3ccc(OCc4ccccc4)cc3)c2cc1OC,11,x,31,20,x,-16
CCCCCOc1ccc(C2C(C(=O)c3ccc(C)o3)=C(O)C(=O)N2c2cc(C)on2)cc1 (stereo unspecified),6,81*,22,25,19,14
Cc1cc2ncn(-c3ncnc4sc5c(c34)CCCC5)c2cc1C,19,33,40,37,-6,x
NCc1cc2c3c(c1)CCCN3CCC2,-25,-2,-114,-46,-4,8
O=C(/C=C/c1cccs1)c1cc(Cl)ccc1O,40,15,26,35,-9,-17
Cc1ccccc1S(=O)(=O)Oc1cccc2c(O)cccc12,18,7,30,38,32,-14
Nc1ccc2nc(-c3cc(Cl)c(N)c(Cl)c3)[nH]c2c1,14,63*,-3,14,-4,4
O=C(Nc1nc2n(n1)C(c1ccc(Cl)cc1)CC(c1ccc(Cl)cc1)N2)c1ccco1 (stereo unspecified),22,55*,18,20,20,x
O=C1CC(N2CCCCCC2)C(=O)N1c1ccc2c(c1)OCO2 (stereo unspecified),25,2,29,39,36,121*
CCN(C(=O)COC(=O)c1cccnc1SC)c1c(N)n(Cc2ccccc2)c(=O)[nH]c1=O,-8,x,-9,-3,x,-75
CN(CC(=O)Nc1ccc(OC(F)(F)F)cc1)C(=O)Cc1cccs1,4,x,-1,-4,x,-7
O=C(NNC(=S)NC(=O)c1cccs1)c1ccc(NC(=O)c2ccccc2)cc1,16,92*,-1,1,21,-9
c1ccc(CSc2ncnc3c2oc2ccccc23)cc1,18,52*,8,23,-3,-6
O=C(Nc1cccc(C(F)(F)F)c1)c1cccnc1N1CCN(c2ccccc2)CC1,5,51*,27,24,u,10
O=C(NCc1ccc(F)cc1)c1ccc(CS(=O)(=O)Cc2ccc(F)cc2)o1,-5,-4,3,6,3,4
COc1cc(C(=O)N2CCN(c3cccc(C(F)(F)F)c3)CC2)ccc1OCC(=O)N1CCOCC1,x,x,x,x,x,-11
O=C(Nc1nnc(-c2ccc(Br)cc2)o1)c1ccco1,0,94*,32,-5,71,x
CC1C(=O)C(C)C(c2cc(Cl)ccc2O)NC1c1cc(Cl)ccc1O (stereo unspecified),-5,74*,37,27,x,13
COc1ccc(NC(=O)/C(=C\c2ccc(OC)c(OC)c2)NC(=O)c2ccco2)cc1,-5,11,8,-5,-14,-76
Cc1cccc(C(=O)NC(=S)NNC(=O)Cc2ccccc2)c1,13,20,40,1,95*,109*
SMILES,TIM10 inh,SKKanGAS inh,tim23-1 inh,tim10-1 inh,Calb FLC,PfHsp90 yeast 2
CCOC(=O)c1c(S(=O)(=O)NCC(=O)Nc2ccc(OC)cc2)c(C)n(C)c1C,-3,-4,6,7,-2,4
CCOc1ccc2nc(N/C(N)=N/C(=S)Nc3cccc(C)c3)nc(C)c2c1,18,21,25,31,11,7
CCSc1nnc(NC(=O)c2ccccn2)s1,17,68*,6,32,62,-18
CC(/C=N/n1c(-c2ccc(C)cc2)n[nH]c1=S)=C\c1ccco1,6,18,29,22,-2,-80
O=C1C=CC(=O)N1c1ccc2ccccc2c1,x,x,x,x,x,116*
Cc1onc(-c2ccccc2)c1C(=O)NNC(=S)NC(=O)/C=C/c1ccccc1,-4,51*,31,0,4,1
Cc1ccc(-n2c(O)c(C=Nc3ccccc3-c3n[nH]c(=S)[nH]c3=O)c3ccccc3c2=O)cc1C,15,u,22,19,100*,-18
